This is an account of results in PubChem BioAssay AID540350 (National Center for Advancing Translational Sciences (NCATS), 2011).

Some of the results follow. Results filed as inconclusive are left out. The source made the active and inactive calls. The call rests on the fitted dose curve; in most records, active means well fitted inhibition curve with a large enough effect; inconclusive means small, poorly fitted or top-dose-only effect; inactive means no such curve, though single readings can be large or run the other way.

The assay deals with 4'-phosphopantetheinyl transferase Sfp (Bacillus subtilis (strain 168)) (UniProt P39135). In words: qHTS Assay for Inhibitos of Bacillus subtilis Sfp phosphopantetheinyl transferase (PPTase): Chemistry Optimization Followup. The following applies: purified Sfp PPTase enzyme activity. The source says:
The covalent attachment of a phosphopantetheinyl (4'-PP) arm to a variety of synthases and other proteins is a key posttranslational protein modification. The 4'-PP is installed on the proteins post-translationally from coenzyme A (CoA) on a conserved serine residue by action of phosphopantetheinyl transferase (PPTase) enzymes. Phosphopantetheinylation is essential for synthase activity, and removal of the PPTase gene precludes natural product synthesis in microorganisms, or in the case of fatty acid biosynthesis, renders the organism unviable. PPTase enzymes belong to a distinct structural superfamily. Within bacteria, these enzymes are grouped into two classes based upon primary structure, the AcpS-Type and Sfp-Type PPTases.
Sfp-type PPTases, corresponding to an activator of surfactin production in Bacillus subtilis, are responsible for modifying type I polyketide and nonribosomal peptide synthases of prokaryotes. Sfp-type PPTases are responsible for the activation of a variety of pathogen-associated virulence factors. Among these compounds are toxins such as mycolactone from Mycobacterium ulcerans, siderophores such as vibriobactin from Vibrio cholerae or mycobactin from Mycobacterium tuberculosis, as well as the mycolic acids which form the waxy cell wall of Mycobacteria. The biosyntheses of these natural products are considered attractive targets for drug design.
In search of small molecule Sfp-PPTase inhibitors, a fluorescence quenching assay was developed for detection of Bacillus subtilis Sfp-PPTase enzymatic activity in a miniaturized high-throughput format. The consensus ybbr acceptor peptide […] was N-terminally labeled with Black Hole Quencher-2 (BHQ-2) and used in combination with rhodamine-labeled coenzyme A as a co-substrate.
Inhibition of Sfp-PPTase was detected by recording the fluorescence intensity change over a 30-minute reaction period at a 525 nm excitation and 598 nm emission. Reagents were supplied by Michael Burkart and Timothy Foley, University of California at San Diego.
NIH Chemical Genomics Center [NCGC]
NIH Molecular Libraries Probe Centers Network [MLPCN]
Assay Submitter (PI): Michael Burkart, University of California, San Diego
3 uL of Sfp-PPTase enzyme (final concentration 15 nM) and 1 uL of substrate mixture (final concentration for rhodamine-CoA and BHQ-2-YbbR 5 uM and 12.5 uM, respectively) dispensed in columns 1, 2, 5 - 48. Columns 1 and 2 used to generate neutral control (uninhibited reaction)
Three uL of reagents, consisting of buffer (in columns 3 and 4 as negative control) and Sfp-PPTase (in columns 1, 2, 5 - 48) were dispensed into 1,536-well Greiner black solid bottom plate. Compounds (23 nL) were transferred via Kalypsys pintool equipped with 1,536-pin array. The plate was incubated for 15 min at room temperature, followed by the addition of 1 uL substrate to start the reaction. The plate was then centrifuged at 1000 rpm for 15 seconds, and the fluorescence intensity recorded on a ViewLux High-throughput CCD imager (Perkin-Elmer) using standard BODIPY optics (525 nm excitation and 598 nm emission). The plate was then incubated for 30 minutes, and a second read on the ViewLux was performed. The fluorescence intensity difference over the 30-minute period was used to calculate the respective reaction rate for each well.
For orientation: qHTS replaces the single test concentration by a dilution series.
Take `Cc1cc(C)nc(NC(=S)N2CCN(c3ccc(Cl)cc3C(F)(F)F)CC2)c1`: the Potency is 2960 nM (active).
For the compound `Cc1cc(C)nc(NC(=S)N2CCN(c3ccc(Cl)cc3F)CC2)c1`, the Potency is 1870 nM (active).
To `Cc1cc(C)nc(NC(=S)N2CCN(c3ccc4nonc4c3)CC2)c1` belongs 7440 nM (active); to `Cc1cc(C)nc(NC(=S)N2CCN(c3cccc(C(F)(F)F)c3)CC2)c1`, 1670 nM (active); to `Cc1cc(C)nc(NC(=S)N2CCN(c3cccc(C#N)c3)CC2)c1`, 5910 nM (active).
In the case of `COc1ccnc(NC(=S)N2CCN(c3ncc(C(F)(F)F)cc3Cl)CC2)c1`, the Potency was 2640 nM (active).
With `Cc1ccc(N2CCN(C(=S)Nc3cc(C)ccn3)CC2)cc1` the figure was 6630 nM (active).
